Assay results taken from PubChem BioAssay.
A number with no mark means an inactive call. The rule behind the calls is not given here.

target: Pantothenate synthetase (Mycobacterium tuberculosis (strain ATCC 25618 / H37Rv)) (UniProt P9WIL5); test: Coupled enzyme confirmation of inhibitors against recombinant Mtb PanC (AID 375); details: coupled enzyme assay; at 10 µM, stronger effect = higher value;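 note: 0% = full reaction with vehicle and 100% = no enzyme background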
Sequence (P9WIL5 whole entry, looked up): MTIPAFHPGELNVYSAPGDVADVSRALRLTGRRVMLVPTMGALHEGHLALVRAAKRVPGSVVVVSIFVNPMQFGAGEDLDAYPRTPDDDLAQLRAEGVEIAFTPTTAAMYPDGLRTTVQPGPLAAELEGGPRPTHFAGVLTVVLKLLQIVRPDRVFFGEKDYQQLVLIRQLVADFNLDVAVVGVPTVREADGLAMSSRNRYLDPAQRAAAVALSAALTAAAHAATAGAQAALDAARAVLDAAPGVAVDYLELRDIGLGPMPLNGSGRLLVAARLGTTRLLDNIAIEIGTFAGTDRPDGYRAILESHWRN

| Structure (SMILES) | inhibition [%] |
| --- | --- |
| COc1ccc(CN(CC(=O)NCC2CCCO2)C(=O)CCC(=O)Nc2cc(C)on2)cc1 (stereo not given) | 0 |
| O=C1C2C3C=CC(C3)C2C(=O)N1c1cccc(N2C(=O)C3C4C=CC(C4)C3C2=O)n1 (stereo not given) | 0 |
| O=C(CSc1ncnc2nc[nH]c12)c1ccc(Cl)cc1 | 1 |
| CC(=O)CCc1c(C)[nH]c2ccccc2c1=O | 1 |
| COc1cccc(/C(O)=C2/C(=O)C(=O)N(CCN3CCOCC3)C2c2cccnc2)c1 (stereo not given) | 1 |
| CCOC(=O)CCC(=O)c1c(C)oc2ccc(OC)cc12 | 4 |
| COc1ccc(N2C(=O)CCC(C(=O)N3CCCCC3)C2c2ccc(OC)c(OC)c2)cc1 (stereo not given) | 6 |
| Cc1cc2nc3c(nc2cc1C)C1(C(=O)O)CCC3(C)C1(C)C (stereo not given) | 0 |
| CC(=O)c1c(C)nc(C)nc1NC(=O)Cc1ccccc1 | 0 |
| N#CC(C(=O)Nc1ccc(Cl)c(Cl)c1)=C1Nc2ccccc2N1 | 2 |
| O=C(NCCCN1CCCC1=O)c1ccc2c(=O)n(Cc3ccco3)c(=S)[nH]c2c1 | 0 |
| C=C(C)c1cccc(C(C)(C)NC(=O)NCC2CCCO2)c1 (stereo not given) | 2 |
| CCCN1C2CCCC1CC(NC(=O)Nc1cccc(C(C)=O)c1)C2 (stereo not given) | 1 |
| Cc1cc(=O)oc2cc(OCC#N)ccc12 | 0 |
| CC1(C)NC(=O)N(CC(O)COc2cccc(F)c2)C1=O (stereo not given) | 0 |
| O=C(CSc1nnc(CNC(=O)c2cccs2)o1)NC1CCCC1 | 0 |
| CCCC(=O)N=C1SC2CS(=O)(=O)CC2N1c1ccc(CC)cc1 (stereo not given) | 0 |
| COCCNC(=O)CN1C(=O)CSc2ncccc21 | 0 |
| Cc1cc(NC(=O)CCC(=O)N(CCc2ccccc2)C(C(=O)NC2CCCC2)c2ccco2)no1 (stereo not given) | 7 |
| Cc1cc(C)c2nc(N)sc2c1 | 0 |

| Structure (SMILES) | inhibition [%] |
| --- | --- |
| CCOC(=O)CSC1=C(C#N)C(c2ccc(C)cc2)C(C(=O)OC)C(=O)N1 (stereo not given) | 0 |
| Cc1cc(C(=O)OCCO)c(C#N)c(N)n1 | 0 |
| Cc1onc(-c2c(Cl)cccc2Cl)c1C(=O)NCC1CCCO1 (stereo not given) | 0 |
| Cc1ccc2c(CC(=O)OCc3csc(C)n3)coc2c1 | 0 |
| Cc1nn(-c2ccc(F)cc2)c2nc(N)c(C#N)c(-c3cccs3)c12 | 6 |
| CCCC(C)C1C(C#N)=C(N)Oc2cc(C)oc(=O)c21 (stereo not given) | 1 |
| O=C(NC1CC1)c1cccc(Nc2ccc(-c3ccc4c(c3)OCCO4)nn2)c1 | 1 |
| CC1CCc2nn(CC(=O)NCCCN3CCOCC3)cc2C1 (stereo not given) | 0 |
| O=C(NCc1nc2ccccc2[nH]1)c1ccco1 | 0 |
| CCC(C)NC(=O)CCNS(=O)(=O)c1ccc(Br)cc1 (stereo not given) | 0 |
| NC(N)=Nc1nc(CSCC/C(N)=N/S(N)(=O)=O)cs1 | 0 |
| CCCS(=O)(=O)N1CCC(C(=O)NCCN2CCCC2)CC1 | 0 |
| Cc1ccc(CCC(=O)Nc2ccc(S(N)(=O)=O)cc2)o1 | 1 |
| CCN=C1SC(CC(=O)Nc2ccccc2OCC)C(=O)N1CC (stereo not given) | 0 |
| Cn1cnnc1Sc1nc2c(c(=O)n(C)c(=O)n2C)n1Cc1ccccc1Cl | 0 |
| CCOC(=O)c1ccc(NC(=O)CCNc2c(N3CCCC3)c(=O)c2=O)cc1 | 0 |
| O=C(O)c1cccnc1Nc1cccc(C(F)(F)F)c1 | 0 |
| COc1cc(C2=NOC(C(=O)NCc3ccc(F)cc3)C2)cc(OC)c1OC (stereo not given) | 0 |
| Cn1c(Cl)cnc1C1CC(=O)c2cc(Cl)ccc2O1 (stereo not given) | 7 |
| Cc1nnc(NC(=O)Nc2cccc(Cl)c2)s1 | 0 |
